PNC inhibitor – High Content Assay for Compounds that inhibit the Assembly of the Perinucleolar Compartment; PC3M PTB-GFP, PNC prevalence imaging, 16 h; stronger effect = lower value; activity change (PNC), negative = inhibition, % at 10 µM; 140,000 compounds, 3.1% hits; AID 2417, 2010;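 active means readout at or below -70, meaning at least 70% loss of cells showing the perinucleolar compartment, a nuclear body marking cancer cells; inconclusive means readout between -30 and a set limit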;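 further: plate controls were DMSO wells for no effect and camptothecin positive control wells for full effect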
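PC3M cells stably expressing PTB-GFP, 750–1000 cells/well, treated 16 h at 37 °C with compound (23 nl of library stock), in duplicate. After paraformaldehyde fixation and Hoechst stain, imaged at 20x; PNC prevalence scored by image analysis.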
ALDH1A1 inh – qHTS Assay for Inhibitors of Aldehyde Dehydrogenase 1 (ALDH1A1). 220,000 compounds, 7.3% hits. Aldehyde dehydrogenase 1A1 (Homo sapiens), P00352. Potency, µM (highest dose often 75.3 µM), inactives show at the top dose activity, negative = inhibition, hits mostly inhibitors. Purified ALDH1A1, NADH fluorescence, propionaldehyde substrate. AID 1030, 2008;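 further: potency means the concentration at half of the fitted maximal effect; plate controls were no enzyme wells and a reference inhibitor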
HPGD block – qHTS Assay for Inhibitors of HPGD (15-Hydroxyprostaglandin Dehydrogenase). 15-hydroxyprostaglandin dehydrogenase [NAD(+)] (Homo sapiens), P15428. 150,000 compounds, 4.3% hits. Potency, µM, inactives show at the top dose activity change, negative = inhibition, usual class: inhibitors. purified HPGD, NADH fluorescence kinetic, PGE2 substrate. AID 894, 2007; further: potency means the concentration at half of the fitted maximal effect
Target sequence (P15428 whole entry, looked up): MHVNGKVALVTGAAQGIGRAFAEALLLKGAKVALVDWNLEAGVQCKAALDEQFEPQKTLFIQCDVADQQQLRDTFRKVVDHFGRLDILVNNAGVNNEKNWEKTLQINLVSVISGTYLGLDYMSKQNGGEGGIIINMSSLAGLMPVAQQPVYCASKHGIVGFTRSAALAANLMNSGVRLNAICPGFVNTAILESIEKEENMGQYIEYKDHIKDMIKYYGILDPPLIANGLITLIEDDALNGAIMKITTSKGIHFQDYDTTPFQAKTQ
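NADH formation kinetics: reaction with 30 uM PGE2 and 1 mM NAD+ (final), 20 nM enzyme, Tris-HCl pH 8 with Tween 20, after 15 min compound preincubation at room temperature. Fluorescence change, last versus first of five reads.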
An asterisk follows results filed as active; ? = inconclusive; / = no result shown; [ ] = dose if it differs, or a comment. Shown are actives, neighbours in structure and some others; about 11% of the full set was active somewhere. Unless noted, the call rests on the fitted dose curve; in most records, active means well fitted inhibition curve with a large enough effect (not every such curve was filed as active); inconclusive means small, poorly fitted or top-dose-only effect, or another doubt; inactive means no such curve, though single readings can be large or run the other way. Unless noted, on the % scale 0 is the no-effect control and ±100 the full control effect.

SMILES | PNC inhibitor | ALDH1A1 inh | HPGD block
O=C(CN(Cc1ccccc1)S(=O)(=O)c1ccccc1)N/N=C/c1ccccc1[N+](=O)[O-] | 7.0 | 11.2µM* | -1.1%
NC(=O)/N=N/C(N)=O | / | 0.447µM* | 10µM*
CCOc1cc(S(=O)(=O)n2nc(C)cc2C)ccc1F | 0.8 | ? | -29.7%
O=c1nc2n(c3ccc(Br)cc13)CCS2 | 39.4 | ? | -0.6%
CCOC(=O)C1=C(c2ccccc2)NC(=O)N(C(C)=O)C1c1cccc([N+](=O)[O-])c1 (stereo not drawn) | / | -3.8% | /
O=C(CCCN1C(=O)CSc2ncccc21)N1CCN(Cc2ccccc2)CC1 | -17.4 | 22.4µM* | -2.9%
CC1CCCC(C)N1/N=C/C=C/c1ccccc1[N+](=O)[O-] (stereo not drawn) | / | 3.55µM* | /
COc1ccc(-n2c3c(cc(C(=O)NNc4ccccc4C)c2=O)C(=O)CC(C)(C)C3)cc1 | / | 20µM* | /
O=C1CCCN1CCC1CCN(C2CC(=O)N(c3ccc(F)cc3)C2=O)CC1 (stereo not drawn) | -111.9* | 12.6µM* | -6.2%
CCCCCCC(=O)Nc1nc(C)c(-c2csc(Nc3cc(Cl)ccc3C)n2)s1 | 33.5 | ? | -22.2%
COc1ccc(C(=O)N2CC3(CC(c4cccc([N+](=O)[O-])c4)=NO3)C[C@H]2C(=O)NCC(N)=O)cc1 (stereo partly drawn) | 82.6 | 11.2µM* | ?
O=C(O)CC(c1ccc(Cl)cc1)n1cccc1 (stereo not drawn) | 36.7 | 3.1% | -10.8%
Cc1ccc(CN/C=C/C(=O)c2ccc(Br)cc2)cc1 | ? | 15.8µM* | ?
COc1ccc(Cc2nnc(SCC(=O)NCc3ccco3)o2)cc1 | ? | ? | 20µM*
CCN(CC)CCNC(=O)COc1ccc(Cl)cc1Cl | -16.6 | 8.9% | 1.5%
O=C(N/N=C\c1ccco1)Nc1cccc(Cl)c1 | 13.0 | 28.2µM* | -29.2%
Cc1cccnc1NC(=O)c1ccccc1NC(=O)C(C)(C)C | 187.5 | -7.8% | -13.6%
CC(C)CCNCC1OCc2ccccc2CO1 | ? | -9.0% | -13.6%
Nc1nc(N2CCCCC2)c(C=O)c(N2CCCCC2)n1 | / | 5.6% | /
CC(=O)Nc1ccc(C)c(NS(=O)(=O)c2cccc(C(F)(F)F)c2)c1 | / | 5.5% | /
CCN1C(=O)N[C@@H](c2cccs2)C(C(=O)OC)=C1C | / | -7.1%[13.5 µM] | -0.4%
CCc1ccc(-c2cn(-c3nc(C)cc(C)n3)c(=N)o2)cc1 | ? | ? | -12.2%
O=C(O)/C(=C\c1cccs1)c1ccccc1 | / | 0.1% | /
COc1ccccc1CN1C(=O)CCC1(C)C(=O)NC1CCCCCC1 (stereo not drawn) | ? | 3.1% | 2.9%
COc1ccc(/C=C2\SC(=O)NC2=S)cc1OC | -14.5 | 17.8µM* | 15.8µM*
SMILES | PNC inhibitor | ALDH1A1 inh | HPGD block
CC(=O)C1=C(O)CCCC1=NCc1nc2ccccc2[nH]1 | / | -9.7% | /
CCOC(=O)C1(CCOc2ccccc2)CCN(Cc2cnc(C)s2)CC1 | / | 15.8µM* | /
COC(=O)[C@@]1(Cc2ccc(OC)cc2)[C@H]2c3cc(C(=O)N4CCCC4)n(CCN4CCOCC4)c3C[C@H]2CN1C(=O)c1ccccc1 | / | 3.2% | -2.5%
O=C(COC(=O)c1cccs1)Nc1cc(S(=O)(=O)N2CCOCC2)ccc1Cl | / | -5.9% | /
O=C(Nc1nccs1)c1ccc(-c2ccc(F)cc2)o1 | / | 22.4µM* | /
C[C@@H](C(=O)Nc1ccc2ccccc2c1)[C@@H]1C[C@@]1(C)[C@@H](NC(=O)Oc1ccc(F)cc1)c1ccccc1 | / | -12.4% | -3.2%
O=C(NCc1ccccc1)C1CCC(CNc2c(N3CCCCC3)c(=O)c2=O)CC1 (stereo not drawn) | 30.6 | 4.5% | 20µM*
O=C1CCC([N+](=O)[O-])C(c2ccc(Cl)cc2)N1 (stereo not drawn) | -20.7 | 2.7% | -4.3%
Cc1cccc(N2CCN(C(=O)c3csc4ccccc34)CC2C)c1 (stereo not drawn) | 35.2 | -3.3% | -23.1%
CCC(CC)C(=O)Nc1ccccc1NC(C)=O | -26.7 | 2.3% | -1.4%
COc1ccc(NC(=O)CCNC(C)=O)cc1NS(=O)(=O)c1ccc(F)cc1 | -28.1 | ? | -18.0%
Cc1ccccc1NC(=O)C(C#N)Cc1cccnc1 (stereo not drawn) | ? | 11.8% | -0.1%
O=C(CSc1nnc(NC(=O)C2CCC2)s1)NC1CC1 | ? | 10.4% | -8.3%
COc1cccc(CN(CC2CCCO2)C(=O)c2cc3ccccc3oc2=O)c1 (stereo not drawn) | / | 15.8µM* | /
c1nc(N2CCOCC2)c2cc(-c3ccoc3)ccc2n1 | / | 22.4µM* | /
CCC1=C2CC[C@H]3C(=O)N(c4ccccc4)C(=O)[C@H]3[C@H]2[C@@]2(C)C(=O)N(CC(=O)OC)C(=O)N2C1=O | / | -12.0% | -6.3%
CCCCOc1ccc(Cl)cc1CSc1n[nH]c(C)n1 | -1.0 | 5.9% | -8.4%
COC(=O)CCC(=O)Oc1ccc(OC(=O)CCC(=O)OC)cc1 | -113.4* | ? | -14.9%
Cc1cc(Br)ccc1OCCCCN1CCC(C)CC1 | -3.6 | 5.3% | -3.5%
Cc1cccc(C)c1NC(=O)c1ccc([N+](=O)[O-])s1 | 12.9 | 10.8% | -8.3%
O=C(O)c1cccc(CSc2n[nH]c(-c3ccc(Cl)cc3Cl)n2)c1 | / | 2.4% | /
CCc1ccc(/C=N/NC(=O)c2cc(C3CC3)nc3ccc(Br)cc23)s1 | 15.0 | -1.9% | -13.6%
COc1ccc(CCN(Cc2nc3ccccc3c(=O)[nH]2)C(=O)C2CC2)cc1 | / | 3.5% | /
O=[N+]([O-])c1ccccc1/C=C/C=N/n1c(-c2ccc(Cl)cc2)n[nH]c1=S | 15.8 | ? | 3.16µM*
COC(=O)C1=C(C(=O)OC)[C@@H]2N(C)c3ccc(OC)cc3[C@@]23C[C@@H](C(=O)OC)N(C(=O)c2cc(C)oc2C)C3=N1 | / | 14.4%[13.5 µM] | 6.8%
SMILES | PNC inhibitor | ALDH1A1 inh | HPGD block
CC1(c2ccccc2)CC(C)(C)N2C(=O)C(=O)c3cccc1c32 (stereo not drawn) | / | 0.501µM* | /
COc1ccc(N(CC(=O)Nc2ccccc2C(=O)NCc2ccco2)S(C)(=O)=O)cc1 | 6.7 | 11.2µM* | -11.4%
C=CCn1c(CCNC(=O)c2cccs2)nnc1SCC(=O)c1ccc(Cl)cc1 | 34.6 | -5.4% | -20.0%
O=C(Nc1cccc(F)c1)c1ccc(Br)o1 | 0.4 | -0.4% | -25.4%
CCn1c(CNc2ccc(F)cc2)nnc1SCC(=O)OC1CCCCC1 | -113.7* | ? | 15.8µM*
CN(C)c1ccc(P(=O)(OCc2ccccc2)C(O)c2cccnc2)cc1 (stereo not drawn) | 30.0 | -9.1% | -13.5%
CCOc1ccc(N2C(=O)CC(NCCc3ccc(S(N)(=O)=O)cc3)C2=O)cc1 (stereo not drawn) | 10.5 | ? | 1.8%
Cc1ccc(/C=C/C(=O)N2CCc3ccccc32)o1 | 18.8 | ? | ?
CCc1nnc(NC2=NCCC2)s1 | -3.2 | -33.7% | -15.0%
COC1(NS(=O)(=O)c2ccc(Br)cc2)C(C)=CC(=O)C=C1C | / | -6.9% | /
Nc1cc(Cl)ccc1N1CCCCCC1 | / | 17.8µM* | /

Screening results from PubChem.
